PubChem BioAssay (NCI)
Compounds without any hit were thinned out: in the full panel of roughly 79,000, 15% have a hit. Calls of active or inactive are those of the source. Cut-off read from the data, not from the text of the source: active = growth inhibition above about 70%; inactive = the rest.

Assays:
[1] = NCI Yeast Anticancer Drug Screen. Data for the rad52 strain (AID 147);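 note: 0% = growth of vehicle-treated control cultures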; conditions: S. cerevisiae rad52 mutant growth inhibition, active compounds read high
Method in brief: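 Genetically altered yeast (DNA damage repair defect) treated with compound; inhibition calculated relative to vehicle.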

[2] = NCI Yeast Anticancer Drug Screen. Data for the wt1 strain (AID 149);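 note: 0% = growth of vehicle-treated wt1 cultures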; conditions: S. cerevisiae wt1 strain (SPY 50644) growth inhibition, active compounds read high
Method in brief: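 Each compound is tested on wt1 yeast and the loss of growth versus vehicle gives the inhibition value.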

[3] = NCI Yeast Anticancer Drug Screen. Data for the rad50EPP+ strain (AID 151);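 note: 0% = growth of vehicle-treated control cultures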; conditions: S. cerevisiae rad50 mutant strain, active compounds read high
Method in brief: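 Strain rad50EPP+; compound exposure; % growth inhibition vs vehicle.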

[4] = NCI Yeast Anticancer Drug Screen. Data for the mgt1 strain (AID 153); conditions: S. cerevisiae mgt1 mutant growth inhibition, active compounds read high
Method in brief: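 Read-out: yeast growth inhibition vs vehicle control. Strain mgt1, drawn from a panel altered in DNA damage repair or cell cycle control.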

[5] = NCI Yeast Anticancer Drug Screen. Data for the rad50 strain (AID 155);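 note: 0% = growth of vehicle-only cultures of the same strain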; conditions: S. cerevisiae rad50 strain growth inhibition, active compounds read high
Method in brief: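 Vehicle-treated cultures provide the reference for the growth inhibition reported for compound-exposed, repair-deficient yeast.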

[6] = NCI Yeast Anticancer Drug Screen. Data for the mec2-1 strain (AID 157); conditions: S. cerevisiae mec2-1 strain, active compounds read high
Method in brief: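 Cells of the genetically defined mec2-1 yeast strain are incubated with test compound. Inhibition of growth is calculated against vehicle-treated controls.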

[7] = NCI Yeast Anticancer Drug Screen. Data for the rad14 strain (AID 159);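 note: 0% = growth of vehicle-treated control cultures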; conditions: S. cerevisiae rad14 strain growth inhibition, active compounds read high
Method in brief: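 Inhibition of growth is reported for a repair-deficient yeast mutant following compound treatment, calculated relative to cultures that received vehicle.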

[8] = NCI Yeast Anticancer Drug Screen. Data for the sgs1 mgt1 strain (AID 161);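 note: 0% = growth of cultures given vehicle only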; conditions: S. cerevisiae sgs1 mgt1 strain, active compounds read high
Method in brief: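 Test agents were incubated with a DNA-repair-mutant yeast strain. Growth was then read and compared against vehicle-treated controls.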

[9] = NCI Yeast Anticancer Drug Screen. Data for the CLN2oe strain (AID 163);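 note: 0% = growth of vehicle-only control cultures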; conditions: S. cerevisiae CLN2oe strain, active compounds read high
Method in brief: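 Strain altered in cell-cycle control, incubated with compound; growth compared to solvent-treated controls.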

[10] = NCI Yeast Anticancer Drug Screen. Data for the cln2 rad14 strain (AID 165);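 note: 0% = growth equal to vehicle treated cultures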; conditions: S. cerevisiae cln2 rad14 strain, active compounds read high
Method in brief: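 The screen exposed genetically defined yeast (cln2 rad14) to test compounds and scored growth inhibition relative to vehicle-treated controls.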

[11] = NCI Yeast Anticancer Drug Screen. Data for the bub3 strain (AID 167); conditions: S. cerevisiae bub3 mutant strain, active compounds read high
Method in brief: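 Mutant yeast screening strain plus compound; vehicle-treated cultures serve as the 0% inhibition reference.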

[12] = NCI Yeast Anticancer Drug Screen. Data for the wt2 strain (AID 169); conditions: S. cerevisiae wt2 strain growth inhibition, active compounds read high
Method in brief: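 Steps: yeast strain treated with compound; growth recorded; inhibition calculated relative to cultures given vehicle alone.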

[13] = NCI Yeast Anticancer Drug Screen. Data for the mlh1 strain (AID 171);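 note: 0% = growth of vehicle-treated control cultures of the same strain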; conditions: S. cerevisiae mlh1 strain growth inhibition, active compounds read high
Method in brief: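 Yeast screen: mutant strain plus compound, growth scored against vehicle control wells.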

[14] = NCI Yeast Anticancer Drug Screen. Data for the sgs1 strain (AID 173);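 note: 0% = growth of vehicle-only control cultures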; conditions: S. cerevisiae sgs1 mutant, active compounds read high
Method in brief: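 Inhibition of yeast growth served as the measure. The mutant strain was treated with each compound, and growth was normalised to cultures receiving vehicle alone.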

[15] = NCI Yeast Anticancer Drug Screen. Data for the mlh1 rad18 strain (AID 175); conditions: S. cerevisiae mlh1 rad18 strain growth inhibition, active compounds read high
Method in brief: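 Compound-treated yeast growth, normalised to vehicle controls. Strain bears defined DNA repair mutations.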

[16] = NCI Yeast Anticancer Drug Screen. Data for the rad18 strain (AID 177); conditions: S. cerevisiae rad18 mutant growth inhibition, active compounds read high
Method in brief: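 Inhibition values reflect reduced yeast growth compared with vehicle-treated controls, using a strain engineered with a DNA damage repair defect.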

[17] = at 5.0 µM (retest, dose inferred, filed as 0.5)
[18] = at 50.0 µM (retest, dose inferred, filed as 5.0)

Measured: growth inhibition

S=C1C(=Nc2ccccc2)N(c2ccccc2)/C(=N\c2ccccn2)N1c1ccccc1
active: [1]; at 33.0 µM 99% | [1]; at 100.0 µM 93% | [2]; at 33.0 µM 98% | [2]; at 100.0 µM 98% | [4]; at 33.0 µM 99% | [4]; at 100.0 µM 97% | [5]; at 33.0 µM 98% | [5]; [18] 97% | [5]; at 50.0 µM 98.1% | [5]; at 100.0 µM 91% | [6]; at 33.0 µM 99% | [6]; [18] 98% | [6]; at 50.0 µM 97.9% | [6]; at 100.0 µM 97% | [7]; at 33.0 µM 99% | [7]; at 100.0 µM 95% | [8]; [18] 98% | [8]; at 50.0 µM 98% | [9]; at 33.0 µM 99% | [9]; at 100.0 µM 97% | [10]; [18] 97% | [10]; at 50.0 µM 97.4% | [11]; at 33.0 µM 99% | [11]; [18] 97% | [11]; at 50.0 µM 97.7% | [11]; at 100.0 µM 99% | [12]; at 33.0 µM 99% | [12]; at 100.0 µM 95% | [13]; at 33.0 µM 99% | [13]; at 100.0 µM 96% | [14]; at 33.0 µM 99% | [14]; at 100.0 µM 94% | [15]; [17] 76% | [15]; [18] 97% | [15]; at 50.0 µM 97.8% | [16]; at 33.0 µM 99% | [16]; at 100.0 µM 87%
inactive: [1]; at 1.2 µM -2% | [1]; at 3.7 µM 1% | [1]; at 11.0 µM 44% | [2]; at 1.2 µM -4% | [2]; at 3.7 µM -4% | [2]; at 11.0 µM 21% | [3]; at 1.2 µM -3% | [3]; at 3.7 µM -4% | [3]; at 11.0 µM -3% | [3]; at 33.0 µM 11% | [3]; at 100.0 µM 37% | [4]; at 1.2 µM -6% | [4]; at 3.7 µM -5% | [4]; at 11.0 µM 36% | [5]; at 1.2 µM -3% | [5]; at 3.7 µM -2% | [5]; [17] 41% | [5]; at 11.0 µM 46% | [6]; at 1.2 µM -7% | [6]; at 3.7 µM -1% | [6]; [17] 24% | [6]; at 11.0 µM 28% | [7]; at 1.2 µM -4% | [7]; at 3.7 µM -2% | [7]; at 11.0 µM 36% | [8]; [17] 10% | [9]; at 1.2 µM -8% | [9]; at 3.7 µM -11% | [9]; at 11.0 µM 37% | [10]; [17] 28% | [11]; at 1.2 µM -7% | [11]; at 3.7 µM -13% | [11]; [17] 0% | [11]; at 11.0 µM 31% | [12]; at 1.2 µM -4% | [12]; at 3.7 µM -2% | [12]; at 11.0 µM 27% | [13]; at 1.2 µM -5% | [13]; at 3.7 µM -2% | [13]; at 11.0 µM 37% | [14]; at 1.2 µM -2% | [14]; at 3.7 µM 4% | [14]; at 11.0 µM 66% | [16]; at 1.2 µM -3% | [16]; at 3.7 µM -3% | [16]; at 11.0 µM 57%

Brc1ccc(B2Nc3ccccc3N2)cc1
inactive: [1]; at 1.2 µM 3% | [1]; at 3.7 µM 14% | [1]; at 11.0 µM 29% | [1]; at 33.0 µM 42% | [1]; at 100.0 µM 46% | [2]; at 1.2 µM -2% | [2]; at 3.7 µM -1% | [2]; at 11.0 µM 16% | [2]; at 33.0 µM 31% | [2]; at 100.0 µM 40% | [3]; at 1.2 µM 10% | [3]; at 3.7 µM 19% | [3]; at 11.0 µM 29% | [3]; at 33.0 µM 34% | [3]; at 100.0 µM 42% | [4]; at 1.2 µM -5% | [4]; at 3.7 µM -2% | [4]; at 11.0 µM 10% | [4]; at 33.0 µM 25% | [4]; at 100.0 µM 5% | [5]; at 1.2 µM 6% | [5]; at 3.7 µM 14% | [5]; [17] 21% | [5]; at 11.0 µM 29% | [5]; at 33.0 µM 44% | [5]; [18] 53% | [5]; at 100.0 µM 54% | [6]; at 1.2 µM 1% | [6]; at 3.7 µM 6% | [6]; [17] 17% | [6]; at 11.0 µM 18% | [6]; at 33.0 µM 31% | [6]; [18] 59% | [6]; at 50.0 µM 56.8% | [6]; at 100.0 µM 46% | [7]; at 1.2 µM 13% | [7]; at 3.7 µM 24% | [7]; at 11.0 µM 37% | [7]; at 33.0 µM 53% | [7]; at 100.0 µM 63% | [8]; [17] 31% | [9]; at 1.2 µM -3% | [9]; at 3.7 µM 5% | [9]; at 11.0 µM 29% | [9]; at 33.0 µM 39% | [9]; at 100.0 µM 43% | [10]; [17] 12% | [10]; [18] 40% | [11]; at 1.2 µM 9% | [11]; at 3.7 µM 19% | [11]; [17] 30% | [11]; at 11.0 µM 15% | [11]; at 33.0 µM 43% | [11]; at 100.0 µM 52% | [12]; at 1.2 µM -4% | [12]; at 3.7 µM -4% | [12]; at 11.0 µM 6% | [12]; at 33.0 µM 17% | [12]; at 100.0 µM 27% | [13]; at 1.2 µM 0% | [13]; at 3.7 µM 6% | [13]; at 11.0 µM 17% | [13]; at 33.0 µM 28% | [13]; at 100.0 µM 44% | [14]; at 1.2 µM 0% | [14]; at 3.7 µM 6% | [14]; at 11.0 µM 23% | [14]; at 33.0 µM 35% | [14]; at 100.0 µM 45% | [15]; [17] 47% | [16]; at 1.2 µM -2% | [16]; at 3.7 µM 1% | [16]; at 11.0 µM 13% | [16]; at 33.0 µM 23% | [16]; at 100.0 µM 36%
active: [5]; at 50.0 µM 73.8% | [8]; [18] 77% | [8]; at 50.0 µM 82.1% | [10]; at 50.0 µM 71.7% | [11]; [18] 73% | [11]; at 50.0 µM 84.8% | [15]; [18] 87% | [15]; at 50.0 µM 82.5%
